# Like-named read-outs stand apart in the source and are kept apart here.
# Key:
# Details in all cases: read-out: apparent Kd, n = 1
# MAP2K1 = system: MAP2K1
# MAP3K5 = system: MAP3K5
# MAPK10 = system: MAPK10
# [1] = compound concentrations:100 nM and 1000 nM (sheet 'Lestaurtinib' of Supplementary Table 1),run:Lestaurtinib_02765_R3,Plate:MR026
# [2] = compound concentrations:100 nM and 1000 nM (sheet 'Lestaurtinib' of Supplementary Table 1),run:Lestaurtinib_02766_R3,Plate:MR027
# [3] = compound concentrations:100 nM and 1000 nM (sheet 'Lestaurtinib' of Supplementary Table 1),run:Lestaurtinib_02768_R3,Plate:MR028
# [4] = compound concentrations:100 nM and 1000 nM (sheet 'Lestaurtinib' of Supplementary Table 1),run:Lestaurtinib_02795_R2,Plate:MR022
# [5] = compound concentrations:100 nM and 1000 nM (sheet 'Lestaurtinib' of Supplementary Table 1),run:Lestaurtinib_03172_R3,Plate:MR031
# [6] = compound concentrations:100 nM and 1000 nM (sheet 'Lestaurtinib' of Supplementary Table 1),run:Lestaurtinib_03260_R1,Plate:MR033
# [7] = compound concentrations:100 nM and 1000 nM (sheet 'Lestaurtinib' of Supplementary Table 1),run:Lestaurtinib_03260_R3,Plate:MR033
# [8] = compound concentrations:100 nM and 1000 nM (sheet 'Lestaurtinib' of Supplementary Table 1),run:Lestaurtinib_02367_R1,Plate:MR003
# [9] = compound concentrations:100 nM and 1000 nM (sheet 'Lestaurtinib' of Supplementary Table 1),run:Lestaurtinib_02407_R1,Plate:MR005
# [10] = compound concentrations:100 nM and 1000 nM (sheet 'Lestaurtinib' of Supplementary Table 1),run:Lestaurtinib_02407_R2,Plate:MR005
# [11] = compound concentrations:100 nM and 1000 nM (sheet 'Lestaurtinib' of Supplementary Table 1),run:Lestaurtinib_02422_R2,Plate:MR006
# [12] = compound concentrations:100 nM and 1000 nM (sheet 'Lestaurtinib' of Supplementary Table 1),run:Lestaurtinib_02437_R1,Plate:MR007
# [13] = compound concentrations:100 nM and 1000 nM (sheet 'Lestaurtinib' of Supplementary Table 1),run:Lestaurtinib_02437_R2,Plate:MR007
# [14] = compound concentrations:100 nM and 1000 nM (sheet 'Lestaurtinib' of Supplementary Table 1),run:Lestaurtinib_02473_R1,Plate:MR010
# [15] = compound concentrations:100 nM and 1000 nM (sheet 'Lestaurtinib' of Supplementary Table 1),run:Lestaurtinib_02473_R2,Plate:MR010
# [16] = compound concentrations:100 nM and 1000 nM (sheet 'Lestaurtinib' of Supplementary Table 1),run:Lestaurtinib_02473_R3,Plate:MR010
# [17] = compound concentrations:100 nM and 1000 nM (sheet 'Lestaurtinib' of Supplementary Table 1),run:Lestaurtinib_02482_R1,Plate:MR011
# [18] = compound concentrations:100 nM and 1000 nM (sheet 'Lestaurtinib' of Supplementary Table 1),run:Lestaurtinib_02482_R2,Plate:MR011
# [19] = compound concentrations:100 nM and 1000 nM (sheet 'Lestaurtinib' of Supplementary Table 1),run:Lestaurtinib_02487_R1,Plate:MR012
# [20] = compound concentrations:100 nM and 1000 nM (sheet 'Lestaurtinib' of Supplementary Table 1),run:Lestaurtinib_02566_R1,Plate:MR014
substance,measurement,setting,value
Lestaurtinib,potency estimated from few doses,"MAP2K1; compound concentrations:100 nM and 1000 nM (sheet 'Lestaurtinib' of Supplementary Table 1),run:Lestaurtinib_02741_R3,Plate:MR023",1.32 µM
same,potency estimated from few doses,"MAP2K1; compound concentrations:100 nM and 1000 nM (sheet 'Lestaurtinib' of Supplementary Table 1),run:Lestaurtinib_02748_R1,Plate:MR024",1.44 µM
same,potency estimated from few doses,"MAP2K1; compound concentrations:100 nM and 1000 nM (sheet 'Lestaurtinib' of Supplementary Table 1),run:Lestaurtinib_02748_R3,Plate:MR024",1.4 µM
same,potency estimated from few doses,"MAP2K1; compound concentrations:100 nM and 1000 nM (sheet 'Lestaurtinib' of Supplementary Table 1),run:Lestaurtinib_02752_R2,Plate:MR025",1.51 µM
same,potency estimated from few doses,"MAP2K1; compound concentrations:100 nM and 1000 nM (sheet 'Lestaurtinib' of Supplementary Table 1),run:Lestaurtinib_02765_R2,Plate:MR026",1.62 µM
same,potency estimated from few doses,MAP2K1; [1],1.67 µM
same,potency estimated from few doses,"MAP2K1; compound concentrations:100 nM and 1000 nM (sheet 'Lestaurtinib' of Supplementary Table 1),run:Lestaurtinib_02766_R1,Plate:MR027",0.964 µM
same,potency estimated from few doses,MAP2K1; [2],1.54 µM
same,potency estimated from few doses,MAP2K1; [3],2.21 µM
same,potency estimated from few doses,MAP2K1; [4],0.771 µM
same,potency estimated from few doses,"MAP2K1; compound concentrations:100 nM and 1000 nM (sheet 'Lestaurtinib' of Supplementary Table 1),run:Lestaurtinib_02802_R1,Plate:MR029",1.9 µM
same,potency estimated from few doses,"MAP2K1; compound concentrations:100 nM and 1000 nM (sheet 'Lestaurtinib' of Supplementary Table 1),run:Lestaurtinib_02896_R1,Plate:MR030",0.803 µM
same,potency estimated from few doses,MAP2K1; [5],0.823 µM
same,potency estimated from few doses,"MAP2K1; compound concentrations:100 nM and 1000 nM (sheet 'Lestaurtinib' of Supplementary Table 1),run:Lestaurtinib_03252_R1,Plate:MR032",1.54 µM
same,potency estimated from few doses,MAP2K1; [6],1.21 µM
same,potency estimated from few doses,MAP2K1; [7],2.31 µM
same,potency estimated from few doses,"MAP3K5; compound concentrations:100 nM and 1000 nM (sheet 'Lestaurtinib' of Supplementary Table 1),run:Lestaurtinib_02364_R1,Plate:MR002",0.938 µM
same,potency estimated from few doses,MAP3K5; [8],1.24 µM
same,potency estimated from few doses,"MAP3K5; compound concentrations:100 nM and 1000 nM (sheet 'Lestaurtinib' of Supplementary Table 1),run:Lestaurtinib_02381_R1,Plate:MR004",0.987 µM
same,potency estimated from few doses,"MAP3K5; compound concentrations:100 nM and 1000 nM (sheet 'Lestaurtinib' of Supplementary Table 1),run:Lestaurtinib_02381_R2,Plate:MR004",0.926 µM
same,potency estimated from few doses,"MAP3K5; compound concentrations:100 nM and 1000 nM (sheet 'Lestaurtinib' of Supplementary Table 1),run:Lestaurtinib_02381_R3,Plate:MR004",0.826 µM
same,potency estimated from few doses,MAP3K5; [9],1.6 µM
same,potency estimated from few doses,MAP3K5; [10],1.35 µM
same,potency estimated from few doses,MAP3K5; [11],1.15 µM
same,potency estimated from few doses,MAP3K5; [12],1.46 µM
same,potency estimated from few doses,MAP3K5; [13],0.983 µM
same,potency estimated from few doses,"MAP3K5; compound concentrations:100 nM and 1000 nM (sheet 'Lestaurtinib' of Supplementary Table 1),run:Lestaurtinib_02438_R2,Plate:MR008",1.37 µM
same,potency estimated from few doses,"MAP3K5; compound concentrations:100 nM and 1000 nM (sheet 'Lestaurtinib' of Supplementary Table 1),run:Lestaurtinib_02438_R3,Plate:MR008",1.53 µM
same,potency estimated from few doses,"MAP3K5; compound concentrations:100 nM and 1000 nM (sheet 'Lestaurtinib' of Supplementary Table 1),run:Lestaurtinib_02443_R1,Plate:MR009",1.31 µM
same,potency estimated from few doses,"MAP3K5; compound concentrations:100 nM and 1000 nM (sheet 'Lestaurtinib' of Supplementary Table 1),run:Lestaurtinib_02443_R2,Plate:MR009",1.41 µM
same,potency estimated from few doses,MAP3K5; [14],0.969 µM
same,potency estimated from few doses,MAP3K5; [15],1.43 µM
same,potency estimated from few doses,MAP3K5; [16],0.858 µM
same,potency estimated from few doses,MAP3K5; [17],1.46 µM
same,potency estimated from few doses,MAP3K5; [18],1.89 µM
same,potency estimated from few doses,MAP3K5; [19],1.21 µM
same,potency estimated from few doses,MAP3K5; [20],0.946 µM
same,potency estimated from few doses,"MAP3K5; compound concentrations:100 nM and 1000 nM (sheet 'Lestaurtinib' of Supplementary Table 1),run:Lestaurtinib_02572_R3,Plate:MR015",1.62 µM
same,potency estimated from few doses,"MAP3K5; compound concentrations:100 nM and 1000 nM (sheet 'Lestaurtinib' of Supplementary Table 1),run:Lestaurtinib_02577_R1,Plate:MR016",1.36 µM
same,potency estimated from few doses,"MAP3K5; compound concentrations:100 nM and 1000 nM (sheet 'Lestaurtinib' of Supplementary Table 1),run:Lestaurtinib_02584_R2,Plate:MR017",1.3 µM
same,potency estimated from few doses,"MAP3K5; compound concentrations:100 nM and 1000 nM (sheet 'Lestaurtinib' of Supplementary Table 1),run:Lestaurtinib_02584_R3,Plate:MR017",1.36 µM
same,potency estimated from few doses,"MAP3K5; compound concentrations:100 nM and 1000 nM (sheet 'Lestaurtinib' of Supplementary Table 1),run:Lestaurtinib_02601_R1,Plate:MR018",1.7 µM
same,potency estimated from few doses,"MAP3K5; compound concentrations:100 nM and 1000 nM (sheet 'Lestaurtinib' of Supplementary Table 1),run:Lestaurtinib_02601_R2,Plate:MR018",1.46 µM
same,potency estimated from few doses,"MAP3K5; compound concentrations:100 nM and 1000 nM (sheet 'Lestaurtinib' of Supplementary Table 1),run:Lestaurtinib_02606_R1,Plate:MR019",1.44 µM
same,potency estimated from few doses,"MAP3K5; compound concentrations:100 nM and 1000 nM (sheet 'Lestaurtinib' of Supplementary Table 1),run:Lestaurtinib_02606_R3,Plate:MR019",1.35 µM
same,potency estimated from few doses,"MAP3K5; compound concentrations:100 nM and 1000 nM (sheet 'Lestaurtinib' of Supplementary Table 1),run:Lestaurtinib_02624_R1,Plate:MR020",1.44 µM
same,potency estimated from few doses,"MAP3K5; compound concentrations:100 nM and 1000 nM (sheet 'Lestaurtinib' of Supplementary Table 1),run:Lestaurtinib_02624_R2,Plate:MR020",0.998 µM
same,potency estimated from few doses,"MAP3K5; compound concentrations:100 nM and 1000 nM (sheet 'Lestaurtinib' of Supplementary Table 1),run:Lestaurtinib_02724_R1,Plate:MR021",0.998 µM
same,potency estimated from few doses,"MAP3K5; compound concentrations:100 nM and 1000 nM (sheet 'Lestaurtinib' of Supplementary Table 1),run:Lestaurtinib_02741_R1,Plate:MR023",0.916 µM
same,potency estimated from few doses,"MAP3K5; compound concentrations:100 nM and 1000 nM (sheet 'Lestaurtinib' of Supplementary Table 1),run:Lestaurtinib_02765_R1,Plate:MR026",1.49 µM
same,potency estimated from few doses,MAP3K5; [1],1.83 µM
same,potency estimated from few doses,"MAP3K5; compound concentrations:100 nM and 1000 nM (sheet 'Lestaurtinib' of Supplementary Table 1),run:Lestaurtinib_02766_R2,Plate:MR027",1.15 µM
same,potency estimated from few doses,MAP3K5; [2],0.942 µM
same,potency estimated from few doses,"MAP3K5; compound concentrations:100 nM and 1000 nM (sheet 'Lestaurtinib' of Supplementary Table 1),run:Lestaurtinib_02768_R1,Plate:MR028",1.15 µM
same,potency estimated from few doses,MAP3K5; [3],0.923 µM
same,potency estimated from few doses,MAP3K5; [4],1.34 µM
same,potency estimated from few doses,"MAP3K5; compound concentrations:100 nM and 1000 nM (sheet 'Lestaurtinib' of Supplementary Table 1),run:Lestaurtinib_02802_R3,Plate:MR029",0.687 µM
same,potency estimated from few doses,"MAP3K5; compound concentrations:100 nM and 1000 nM (sheet 'Lestaurtinib' of Supplementary Table 1),run:Lestaurtinib_03172_R1,Plate:MR031",1.31 µM
same,potency estimated from few doses,MAP3K5; [5],1.57 µM
same,potency estimated from few doses,MAP3K5; [6],1.75 µM
same,potency estimated from few doses,"MAP3K5; compound concentrations:100 nM and 1000 nM (sheet 'Lestaurtinib' of Supplementary Table 1),run:Lestaurtinib_03260_R2,Plate:MR033",1.46 µM
same,potency estimated from few doses,MAP3K5; [7],1.58 µM
same,potency estimated from few doses,"MAPK10; compound concentrations:100 nM and 1000 nM (sheet 'Lestaurtinib' of Supplementary Table 1),run:Lestaurtinib_02339_R2,Plate:MR001",0.617 µM
same,potency estimated from few doses,"MAPK10; compound concentrations:100 nM and 1000 nM (sheet 'Lestaurtinib' of Supplementary Table 1),run:Lestaurtinib_02339_R3,Plate:MR001",1.15 µM
same,potency estimated from few doses,"MAPK10; compound concentrations:100 nM and 1000 nM (sheet 'Lestaurtinib' of Supplementary Table 1),run:Lestaurtinib_02364_R2,Plate:MR002",0.618 µM
same,potency estimated from few doses,"MAPK10; compound concentrations:100 nM and 1000 nM (sheet 'Lestaurtinib' of Supplementary Table 1),run:Lestaurtinib_02364_R3,Plate:MR002",0.801 µM
same,potency estimated from few doses,MAPK10; [8],1.62 µM
same,potency estimated from few doses,"MAPK10; compound concentrations:100 nM and 1000 nM (sheet 'Lestaurtinib' of Supplementary Table 1),run:Lestaurtinib_02367_R3,Plate:MR003",0.623 µM
same,potency estimated from few doses,MAPK10; [9],0.932 µM
same,potency estimated from few doses,MAPK10; [10],0.763 µM
same,potency estimated from few doses,"MAPK10; compound concentrations:100 nM and 1000 nM (sheet 'Lestaurtinib' of Supplementary Table 1),run:Lestaurtinib_02407_R3,Plate:MR005",1.46 µM
same,potency estimated from few doses,"MAPK10; compound concentrations:100 nM and 1000 nM (sheet 'Lestaurtinib' of Supplementary Table 1),run:Lestaurtinib_02422_R1,Plate:MR006",0.575 µM
same,potency estimated from few doses,MAPK10; [11],0.964 µM
same,potency estimated from few doses,"MAPK10; compound concentrations:100 nM and 1000 nM (sheet 'Lestaurtinib' of Supplementary Table 1),run:Lestaurtinib_02422_R3,Plate:MR006",0.609 µM
same,potency estimated from few doses,MAPK10; [12],0.865 µM
same,potency estimated from few doses,MAPK10; [13],0.838 µM
same,potency estimated from few doses,"MAPK10; compound concentrations:100 nM and 1000 nM (sheet 'Lestaurtinib' of Supplementary Table 1),run:Lestaurtinib_02443_R3,Plate:MR009",0.798 µM
same,potency estimated from few doses,MAPK10; [14],0.97 µM
same,potency estimated from few doses,MAPK10; [15],0.755 µM
same,potency estimated from few doses,MAPK10; [16],0.882 µM
same,potency estimated from few doses,MAPK10; [17],0.469 µM
same,potency estimated from few doses,MAPK10; [18],0.898 µM
same,potency estimated from few doses,"MAPK10; compound concentrations:100 nM and 1000 nM (sheet 'Lestaurtinib' of Supplementary Table 1),run:Lestaurtinib_02482_R3,Plate:MR011",0.612 µM
same,potency estimated from few doses,MAPK10; [19],0.798 µM
same,potency estimated from few doses,"MAPK10; compound concentrations:100 nM and 1000 nM (sheet 'Lestaurtinib' of Supplementary Table 1),run:Lestaurtinib_02487_R2,Plate:MR012",0.744 µM
same,potency estimated from few doses,MAPK10; [20],0.712 µM
